From PubChem BioAssay

Experiments:
[1] = biological target: Tumor necrosis factor receptor superfamily member 10B (Homo sapiens) (UniProt O14763); experiment: viability loss of caspase-8 NB7 cells with TRAIL – with/without TRAIL, luminescence panel, confirmation (AID 651596); conditions: NB7 neuroblastoma + caspase-8, TRAIL sensitization, NB7 Caspase-8, with TRAIL, mean of runs, at 10 µM, stronger effect = higher value
[2] = as above; conditions: NB7 neuroblastoma + caspase-8, without TRAIL, NB7 Caspase-8, without TRAIL, mean of runs, at 10 µM

Chain of Tumor necrosis factor receptor superfamily member 10B (Homo sapiens) (O14763 whole entry, looked up): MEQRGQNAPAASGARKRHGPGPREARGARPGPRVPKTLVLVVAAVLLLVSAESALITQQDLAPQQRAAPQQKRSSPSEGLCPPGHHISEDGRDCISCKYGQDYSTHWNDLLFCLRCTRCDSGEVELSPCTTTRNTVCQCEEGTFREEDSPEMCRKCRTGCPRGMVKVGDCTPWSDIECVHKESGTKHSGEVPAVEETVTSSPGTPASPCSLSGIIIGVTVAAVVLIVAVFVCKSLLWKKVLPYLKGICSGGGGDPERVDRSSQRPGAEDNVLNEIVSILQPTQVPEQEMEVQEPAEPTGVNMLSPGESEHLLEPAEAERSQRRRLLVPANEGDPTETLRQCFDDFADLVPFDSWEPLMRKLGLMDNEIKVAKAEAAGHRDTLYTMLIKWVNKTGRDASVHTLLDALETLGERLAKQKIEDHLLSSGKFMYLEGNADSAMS

COc1ccc(-n2nnnc2C(c2cc3ccccc3o2)N2CCC(n3c(=O)[nH]c4ccccc43)CC2)cc1 (stereo unspecified)
activity [1]: 69.4%
activity [2]: 62.5%

CCCCCCCCCCCCCCCC[N+](C)(C)C
activity [1]: 96.8%
activity [2]: 96.8%

CCOC(=O)[C@]12Cc3cc(OC)ccc3[C@H]1N(C1CCCCC1)C(=O)c1cc(OC)ccc12
activity [1]: 57.6%
activity [2]: 75.7%

CCOC(=O)[C@]12Cc3cc(C)ccc3[C@H]1N(C(C)C)C(=O)c1ccccc12
activity [1]: 44.4%
activity [2]: 63.6%

Clc1ccc(C[n+]2c(-c3ccccc3)cc(-c3ccccc3)cc2-c2ccccc2)cc1
activity [1]: 79.1%
activity [2]: 65.9%

CN(C)C(=O)Oc1ccc(-c2cn3cc(Cl)ccc3n2)cc1
activity [1]: 80%
activity [2]: 85.6%

Oc1ccc(-[n+]2c(-c3ccccc3)cc(-c3ccccc3)cc2-c2ccccc2)cc1
activity [1]: 90.3%
activity [2]: 59.6%

O=c1[nH]c2ccccc2n1C1CCN(C(c2cc3ccccc3o2)c2nnnn2Cc2ccccc2)CC1 (stereo unspecified)
activity [1]: 73.2%
activity [2]: 75.7%

COc1ccc(-[n+]2c(-c3ccccc3)cc(-c3ccc(C)cc3)cc2-c2ccccc2)cc1
activity [1]: 74.3%
activity [2]: 64.8%

CC(=O)OC[C@]12CCC(C)=C[C@H]1O[C@@H]1[C@H](O)[C@@H](OC(C)=O)[C@@]2(C)[C@]12CO2
activity [1]: 95.1%
activity [2]: 97.4%

CCOC(=O)C(=CNc1ccc(C(O)(C(=O)OCC)C(F)(F)F)cc1C)C(=O)OCC (stereo unspecified)
activity [1]: -5.97%
activity [2]: 6.08%

COC(=O)[C@@H]1[C@@H](C(=O)OC)C2(c3ccccc3-c3ccccc32)N(c2ccc(Cl)cc2)N1C#N
activity [1]: 96.8%
activity [2]: 99.2%

CCOc1ccc(-c2c(C)n(-c3ccc(OCC)cc3)c3[n+]2CCCCC3)cc1
activity [1]: 61%
activity [2]: 63%
